Data from PubChem BioAssay.
Several values for one entry are separate records, joined by “and”; a condition that tells them apart may be missing. Identical values can stand only once. Activity calls are given as the source filed them. Unless noted, no rule for the calls is given here. Square brackets hold non-standard residues; d marks the D form. Peptide text beside a SMILES is read from it. * marks the point of attachment. Phe(ol) = N[C@H](CO)Cc1ccccc1; Nle = CCCC[C@H](N)C(=O)O; Cbz = O=C(OCc1ccccc1)*; Boc = CC(C)(C)OC(=O)*; Aib = CC(C)(N)C(=O)O

Key:
[1] = sensitizers of A549 cells to miR-34 induction, primary screen, imaging, A549 dox-inducible miR-34, nuclei and caspase counts (AID 1347080;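 active = compounds whose cell count with miR-34 switched on is under 0.7 times the count with it off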); conditions: A549 miR-34 inducible, Hoechst nuclei count, 48 h
[2] = inhibitors of Cryptococcus chitosan production, flow cytometry, Cibacron Brilliant Red staining (AID 1347148); conditions: Cryptococcus neoformans chitosan, stronger effect = lower value; at 10 µM unless noted;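 also: compound exposure lasted three days at 37 degrees C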
[3] = hESC survival regulators, cell-based (AID 493140); conditions: human embryonic stem cell survival screen; stronger effect = higher value;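 also: cells exposed to compounds for four days before counting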
[4] = stronger effect = lower value, cell number ratio, induced over uninduced
[5] = measured here: relative caspase fold change +Dox/-Dox
[6] = measured here: total cells with miR-34 induction, stronger effect = lower value
[7] = measured here: total cells without miR-34 induction

Compound | fold change [1, 4] | fold change [1, 5] | cell count [1, 6] | cell count [1, 7] | fold fluorescence [2] | survival [3]
NC1=NC2C(N=C(Br)N2C2O[C@H]3COP(=O)(O)O[C@@H]3[C@@H]2O)C(=O)N1 (some centres not stated) | 0.962 (inactive) | 1.29 | 6370 | 6620 | 4.24 [at 117.3 µM] (inactive) | 
CCC(C)[C@H](NS(=O)(=O)c1cccc2ccccc12)C(=O)N[C@H](C=O)Cc1c[nH]c2ccccc12 (some centres not stated) | 0.877 (inactive) | 1.24 | 2990 | 3410 | 3.23 [at 101.7 µM] (inactive) | 
CC12C=CC(=O)C=C1CCC1C2=CCC2(C)C1CC[C@@H]2C(=O)CN1CCN(c2cc(N3CCCC3)nc(N3CCCC3)n2)CC1 (some centres not stated) | 0.969 (inactive) | 1.43 | 4330 | 4470 | 7.93 [at 81.9 µM] (inactive) | 
C[C@H]([C@H](C)N1CC(=O)NC(=O)C1)N1CC(=O)NC(=O)C1 | 0.938 (inactive) | 0.644 | 1940 | 2070 | 4.39 [at 177.1 µM] (inactive) | 
CCCCCCCCCCCCCCCCCCc1ccc(C(=O)/C=C/C(=O)O)cc1 | 0.918 (inactive) | 0.873 | 5110 | 5560 | 13.3 [at 116.6 µM] (inactive) | 
CC1(C)Oc2ccc(C#N)cc2[C@@H](OC2=CC(=O)CC2)[C@@H]1O | 0.927 (inactive) | 1.24 | 5940 | 6400 | 3.79 [at 167 µM] (inactive) | 
Clc1ccc2ncnc(NCc3ccc4c(c3)OCO4)c2c1 | 0.968 (inactive) | 1.41 | 3640 | 3760 | 6.11 [at 159.4 µM] (inactive) | 
Nc1cc(N2CCCCC2)nc(N)[n+]1OS(=O)(=O)[O-] | 0.999 (inactive) | 1.39 | 5860 | 5870 | 3.52 [at 172.8 µM] (inactive) | 
CCCC(=O)Nc1nc2c(ncn2C2O[C@H]3COP(=O)(O)O[C@@H]3[C@@H]2OC(=O)CCC)c(=O)[nH]1 (some centres not stated) | 1.02 (inactive) | 0.664 | 5430 | 5330 | 6.9 [at 103 µM] (inactive) | 
COc1ccc([C@H]2Sc3ccccc3N(CCN(C)C)C(=O)[C@H]2OC(C)=O)cc1 | 1.07 (inactive) | 1.13 | 5870 | 5500 | 4.51 [at 120.6 µM] (inactive) and 3.48 [at 120.6 µM] (inactive) | 
CC(C)[C@@H]1NC(=O)[C@H](Cc2ccccc2)NC(=O)[C@@H](CC(=O)O)NC(=O)CNC(=O)[C@H](CCCN=C(N)N)NC1=O | 1.03 (inactive) | 0.655 | 1320 | 1280 | 6.81 [at 87 µM] (inactive) | 
c1ccc(CN(CCN(Cc2ccccn2)Cc2ccccn2)Cc2ccccn2)nc1 | 0.775 (inactive) | 2.99 | 418 | 538 | 9.33 [at 117.8 µM] (inactive) | 
Nc1ncnc2c1nc(Br)n2C1O[C@H]2COP(=O)(O)O[C@@H]2[C@@H]1O (some centres not stated) | 0.835 (inactive) | 1.27 | 4570 | 5470 | 3.88 [at 122.5 µM] (inactive) | 
CC[C@H]1[C@@H]2C=C[C@@H]3[C@H]4C/C=C\C(=O)NCCC[C@@H]5NC(=O)C(=C5O)C(=O)CC[C@@H]4C[C@@H]3[C@H]2C[C@H]1C | 1.96 (inactive) | 0.587 | 636 | 324 | 7.3 [at 104 µM] (inactive) | 
N#C/C(=C/c1ccc(O)c(O)c1)C(=O)OC/C=C/c1ccccc1 | 1.11 (inactive) | 1.47 | 4460 | 4020 | 10.2 [at 155.6 µM] (inactive) | 
CCCCC[C@@H](O)/C=C/[C@H]1[C@H](C/C=C\CCCC(=O)O)[C@H](O)C[C@@H]1O | 1.15 (inactive) | 0.636 | 6980 | 6050 | 3.65 (inactive) | 
C=CC1CN2CCC1C[C@@H]2[C@H](O)c1ccnc2ccc(OC)cc12 (some centres not stated) | 0.899 (inactive) | 1.42 | 4890 | 5440 | 5.27 [at 154.1 µM] (inactive) | 
CCCCC[C@H](O)CC(=O)CCc1ccc(O)c(OC)c1 | 0.985 (inactive) | 0.961 | 5360 | 5440 | 5.62 [at 169.8 µM] (inactive) | 
COC(=O)/C=C/c1ccc(C(=O)NCC(=O)N[C@@H](CCC(=O)OC)C(=O)N[C@@H](CC(C)C)C(N)=O)cc1 | 0.902 (inactive) | 1.99 | 5510 | 6100 | 4.66 [at 96.4 µM] (inactive) | 
CCCCC/C=C\C\C=C/C=C/C=C/[C@@H](SC[C@H](NC(=O)CC[C@H](N)C(=O)O)C(=O)NCC(=O)O)[C@@H](O)CCCC(=O)O | 1.08 (inactive) | 1.43 | 6410 | 5930 | 3.59 [at 1 µM] (inactive) | 
CCCCC/C=C\C\C=C/C=C/C=C/[C@@H](SC[C@H](N)C(=O)NCC(=O)O)[C@@H](O)CCCC(=O)O | 0.978 (inactive) | 1.35 | 5990 | 6130 | 3.83 [at 1 µM] (inactive) | 
CN([C@@H](Cc1ccc(OS(=O)(=O)c2cccc3cnccc23)cc1)C(=O)N1CCN(c2ccccc2)CC1)S(=O)(=O)c1cccc2cnccc12 | 0.962 (inactive) | 1.57 | 5440 | 5650 | 3.04 [at 69.3 µM] (inactive) | 
O=C[C@@H]1CCCN1C(=O)[C@@H]1CCCN1C(=O)OCc1ccccc1 (Cbz-Pro-Pro-aldehyde) | 0.854 (inactive) | 1.14 | 5160 | 6040 | 5.13 [at 151.3 µM] (inactive) | 
CC(C)[C@H](NC(=O)CNC(=O)OC(C)(C)C)C(=O)N[C@H](C=O)C(C)C (Boc-Gly-Val-Val-aldehyde) | 0.895 (inactive) | 1.12 | 5740 | 6410 | 10.2 [at 139.9 µM] (inactive) | 

Compound | fold change [1, 4] | fold change [1, 5] | cell count [1, 6] | cell count [1, 7] | fold fluorescence [2] | survival [3]
CSCC[C@H](NC(=O)[C@H](Cc1ccccc1)NC[C@@H](NC[C@@H](N)CS)C(C)C)C(=O)O | 0.931 (inactive) | 1.07 | 6180 | 6640 | 4.75 [at 106.2 µM] (inactive) | 
CC(=O)NC(C)(C)C(=O)N1CCC[C@H]1C(=O)NC(C)(C)C(=O)N[C@@H](C)C(=O)NC(C)(C)C(=O)N[C@@H](C)C(=O)N[C@@H](CCC(N)=O)C(=O)NC(C)(C)C(=O)N[C@H](C(=O)NC(C)(C)C(=O)NCC(=O)N[C@@H](CC(C)C)C(=O)NC(C)(C)C(=O)N1CCC[C@H]1C(=O)N[C@H](C(=O)NC(C)(C)C(=O)NC(C)(C)C(=O)N[C@@H](CCC(=O)O)C(=O)N[C@@H](CCC(N)=O)C(=O)N[C@H](CO)Cc1ccccc1)C(C)C)C(C)C (Ac-[Aib]P[Aib]A[Aib]AQ[Aib]V[Aib]GL[Aib]PV[Aib][Aib]EQ[Phe(ol)]) | 1.08 (inactive) | 1.3 | 1460 | 1350 | 7.73 [at 25.5 µM] (inactive) | 
CCCCC/C=C\C\C=C/C=C/C=C/[C@@H](SC[C@H](N)C(=O)O)[C@@H](O)CCCC(=O)O | 1.09 (inactive) | 1.02 | 6150 | 5660 | 3.87 [at 1 µM] (inactive) | 
CCCCCCCCCCCCCCCCOC[C@H](CO)OC(C)=O | 0.961 (inactive) | 1.5 | 5130 | 5340 | 4.43 (inactive) | 
CC(C)C[C@@H](/C=C/S(C)(=O)=O)NC(=O)[C@H](CC(C)C)NC(=O)[C@H](CC(C)C)NC(=O)OCc1ccccc1 | 0.878 (inactive) | 1.63 | 585 | 666 | 3.84 [at 90.6 µM] (inactive) | 
CCCCC[C@@H](O)/C=C/[C@H]1[C@H](C/C=C\CCCC(=O)O)C(=O)C[C@@H]1O | 0.916 (inactive) | 0.858 | 4850 | 5300 | 3.88 (inactive) | 
C=C[C@@]1(C)CC(=O)[C@]2(O)[C@@]3(C)[C@H](O)CCC(C)(C)[C@@H]3[C@H](O)[C@H](OC(C)=O)[C@@]2(C)O1 | 0.854 (inactive) | 0.977 | 5250 | 6150 | 6.21 [at 121.8 µM] (inactive) | 
CCCCCCCC/C=C\CCCCCCCC(=O)OC[C@H](CO)OC(=O)CCCCCCC/C=C\CCCCCCCC | 1.03 (inactive) | 0.954 | 5310 | 5170 | 4.1 (inactive) | 
NC(=NCc1ccc(Cl)cc1Cl)NC(=O)c1nc(Cl)c(N)nc1N | 1.01 (inactive) | 0.617 | 1450 | 1430 | 10.2 [at 117.6 µM] (inactive) | 
CC(=O)N[C@@H](CC(C)C)C(=O)N[C@@H](CC(C)C)C(=O)N[C@H](C=O)CCCN=C(N)N | 0.979 (inactive) | 0.761 | 5980 | 6110 | 4.98 [at 117.2 µM] (inactive) | 
CCCC[C@@H](C=O)NC(=O)[C@H](CC(C)C)NC(=O)[C@H](CC(C)C)NC(C)=O (Ac-Leu-Leu-[Nle]-aldehyde) | 0.909 (inactive) | 1.22 | 1540 | 1700 | 4.19 [at 130.4 µM] (inactive) | 
CCCCCCCCCC(=O)OC[C@H](CO)OC(=O)CCCCCCCCC | 0.939 (inactive) | 0.854 | 5260 | 5600 | 7.36 (inactive) | 
COC(=O)CNC(=O)C(=O)OC | 0.976 (inactive) | 1.36 | 6040 | 6190 | 3.39 (inactive) | 
CCCC[C@@H](C)/C=C(C)/C=C(\C)C(=O)NC1=C[C@@](O)(/C=C/C=C/C=C/C(=O)NC2=C(O)CCC2=O)[C@@H]2O[C@@H]2C1=O | 1.01 (inactive) | 1.03 | 1310 | 1290 | 7.73 [at 90.8 µM] (inactive) | 
CCC(C)[C@@H](CO[C@@H](Cc1ccccc1)C(=O)N[C@@H](CCS(C)(=O)=O)C(=O)OC(C)C)NC[C@@H](N)CS (some centres not stated) | 0.946 (inactive) | 1.27 | 3500 | 3700 | 3.05 [at 89.3 µM] (inactive) | 
CCCCCC(=O)/C=C/C=C\CCCCCCCC(=O)O | 0.995 (inactive) | 1.29 | 5630 | 5650 | 4.25 [at 1 µM] (inactive) | 99.8 (inactive)
CCCCCCCCCCCCCCCC(=O)N[C@@H](COP(=O)(O)O)C(=O)O | 0.975 (inactive) | 1.1 | 5800 | 5940 | 4.28 (inactive) | 91.8 (inactive)
COc1c(C=O)c(O)cc2c1C(=O)c1ccccc1C2=O | 0.91 (inactive) | 0.797 | 2810 | 3080 | 5.22 [at 177.1 µM] (inactive) | 93.2 (inactive)
COCc1cc(O)c(O)c(O)c1-c1c(COC)cc(O)c(O)c1O | 1.2 (inactive) | 0.626 | 3710 | 3100 | 5.4 [at 147.8 µM] (inactive) | 106 (inactive)
CCCCC/C=C\C/C=C\C/C=C\C=C\C(=O)CCCC(=O)O | 0.886 (inactive) | 1.22 | 5820 | 6560 | 3.82 [at 1 µM] (inactive) | 84.8 (inactive)
CCCCCCCCCCCCC/C=C/[C@@H](O)[C@H](CO)NC(=O)CCCCCCCCCCCCCCC | 1.03 (inactive) | 1.04 | 5360 | 5200 | 6.35 (inactive) | 62.8 (inactive)
CCCCC/C=C\C/C=C\CCCCCCCC(=O)O[C@@H](CO)COC(=O)CCCCCCCCCCCCCCCCC | 0.999 (inactive) | 1.31 | 6430 | 6430 | 4.76 (inactive) | 
O=C(O)c1cc(N(Cc2ccccc2O)Cc2cc(O)ccc2O)ccc1O | 0.907 (inactive) | 1.1 | 5160 | 5680 | 4.34 [at 131.1 µM] (inactive) | 94.2 (inactive)
